This is a sample that favours compounds with a hit; in the whole collection about 2.1% have one here.
aSyn rescue – inhibitors of alpha-synuclein toxicity in yeast | Yeast expressing alpha-synuclein, growth rescue, BacTiter-Glo, 24 h | Potency, µM (highest dose often 46.1 µM), actives largely listed as activators | hit rate 0.14% among 370,000 | AID 652106; also: nearly all actives have a fitted effect of over 65% in size
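Readout is rescue of growth in alpha-synuclein-expressing yeast, so inhibitors of toxicity appear as activators. Growth after 24 hr at 30 deg C in galactose medium is quantified by luminescence.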
FUS suppressor – suppressors of FUS proteinopathy in yeast; Potency, µM (top dose mostly 76.6 µM), most hits filed as activators; hit rate 0.24% among 390,000; S. cerevisiae FUS-expressing, growth rescue, OD600, 24 h; also: nearly all actives have a fitted effect of over 55% in size
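Read-out: OD at 600 nm after 24hr at 30C, reporting rescue of FUS-induced yeast toxicity. Cells at OD 0.005 in galactose (2%) minimal medium; compounds tested in a dilution series; CP55940 titration from 92uM final as control.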
TDP-43 yeast inh – TDP-43 toxicity inhibition in yeast; TDP-43 expressing yeast growth rescue, BacTiter-Glo, 24 h; Potency, µM (series often up to 46.1 µM), usual class: activators; hit rate 1.8% among 410,000; also: nearly all actives have a fitted effect of over 50% in size
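Yeast expressing TDP-43 (pregrown in raffinose, seeded at OD600=0.02 in galactose medium) exposed to compounds 24 hr at 30 deg C. Growth read by BacTiter-Glo luminescence; rescue of toxicity appears as increased signal.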
Abeta rescue – compounds reversing amyloid beta toxicity in yeast; yeast expressing A-beta42, growth rescue, OD600, 48 h; response scale: 0% DMSO, 100% iron-clioquinol control; Potency, µM (series often up to 46.1 µM), usual class: activators; hit rate 0.063% among 410,000; AID 1347071; also: nearly all actives have a fitted effect of over 55% in size
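Growth rescue measured by 600 nm absorbance after 48 h yeast culture at 30 C with compound. Values normalized between DMSO and an equimolar ferric chloride plus clioquinol control.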
Of the large screens only hits and unclear results are named; the others gave an inactive call. Calls follow the shape of the dose curve; as a rule, active = well fitted curve in the direction sought with a large enough effect; inconclusive = small, poorly fitted or top-dose-only effect, or another doubt; inactive = no such curve, though single readings can be large; an effect the other way counts as inactive or inconclusive.

Clc1ccc(-c2nc(-c3ccncc3)no2)c(Cl)c1	none
Cc1nc([N+](=O)[O-])c(NCCO)n1Cc1ccccc1	none
O=C(COc1ccc(Cl)cc1)NCC(c1ccco1)S(=O)(=O)c1ccccc1 (stereo unspecified)	none (no result: aSyn rescue)
O=C(Nc1cc(C(F)(F)F)ccc1-n1cncn1)c1ccc([N+](=O)[O-])o1	TDP-43 yeast inh 14.1µM
Cc1cc(OCC(=O)NNC(=S)NC(=O)c2ccc(Br)o2)ccc1Cl	aSyn rescue inconclusive, TDP-43 yeast inh 20µM, Abeta rescue inconclusive
C=Cc1ccc(CC2(C)C(=O)Nc3c(Cl)cccc32)cc1 (stereo unspecified)	aSyn rescue 10µM
CN1c2ccsc2C(O)=C(C(=S)Nc2ccccc2)S1(=O)=O	TDP-43 yeast inh inconclusive
Clc1ccc(SCNc2ccccc2Cl)cc1	none
O=C(O)CCCc1ccc2ccc3cccc4ccc1c2c34	none
COc1cccc(CNS(=O)(=O)c2ccc3c(c2)CCN3C(=O)C2CCC2)c1	none (no result: aSyn rescue)
O=C(COC(=O)c1cccc(Cl)c1Cl)NCc1cccs1	TDP-43 yeast inh 13µM
Cc1cccc(COc2ccccc2C(=O)N(C)CC(=O)Nc2cccc(F)c2)c1	TDP-43 yeast inh 25µM
Cc1cc(=O)[nH]c(-n2nc(C)cc2C)n1	aSyn rescue 28.2µM, TDP-43 yeast inh inconclusive, Abeta rescue inconclusive
O=C(Nc1ccc(Br)cc1)C1CCCC1	TDP-43 yeast inh 11µM
CCNc1nc(-c2sc(NC(=O)C(C)(C)C)nc2C)c(-n2cc(-c3ccccc3)nn2)s1	TDP-43 yeast inh 28µM
COCCNC(=O)CN1CCC(NC(=O)c2ccco2)CC1	none
CCOC(=O)C1=C(COC(=O)/C=C/c2cccc([N+](=O)[O-])c2)NC(=O)NC1C (stereo unspecified)	none
Cc1cc(=O)n2c3ccccc3n(CC(O)CN3CCN(CCO)CC3)c2c1C#N (stereo unspecified)	none (no result: TDP-43 yeast inh)
CNS(=O)(=O)c1cccc(C(=O)OCc2csc(-c3ccccc3)n2)c1	TDP-43 yeast inh 15.8µM (no result: FUS suppressor)
Cc1ccc(-c2cc(N)n(-c3ccccc3)n2)cc1	TDP-43 yeast inh 20µM
CCn1c(-c2ccccc2)c(C(=O)CCl)c2ccccc21	aSyn rescue 11µM
CC(=O)NS(=O)(=O)c1ccc(N=NN2CCOCC2)cc1	none (no result: FUS suppressor)
O=C(Cc1ccc(F)cc1)NCCc1csc(-c2cccc(F)c2)n1	TDP-43 yeast inh 11µM (no result: aSyn rescue)
COc1cccc(CN(C)C(=S)Nc2cccc(C)c2)c1	TDP-43 yeast inh 11µM
COC(=O)C1=C(C)Nc2nc(-c3ccccc3)nn2C1c1ccc(C)o1 (stereo unspecified)	Abeta rescue 11µM
Oc1ccc(NCc2ccc(OCc3ccccc3)cc2)cc1	FUS suppressor inconclusive, TDP-43 yeast inh 16µM
O=C(Nc1ccc(F)c(Cl)c1)C1CCCN(c2cnccn2)C1 (stereo unspecified)	aSyn rescue inconclusive, TDP-43 yeast inh inconclusive
COC(=O)c1ccc2nc(-c3ccc(F)cc3)c(Cc3ccccc3OC)n2c1	TDP-43 yeast inh 22.4µM
COc1cnc(-c2ccccn2)nc1Sc1ccccc1Cl	TDP-43 yeast inh inconclusive, Abeta rescue 11µM
COc1ccc(C(=O)/C(=C\c2ccco2)N2C=CC=CC2=C(C#N)C#N)cc1	TDP-43 yeast inh inconclusive
O=C(C1CCN(S(=O)(=O)c2cccc3cccnc23)CC1)N1CCN(c2ccc(Cl)cc2)CC1	FUS suppressor 28µM
COc1ccc2c(c1)NC(=O)CC(c1ccccc1)=N2	TDP-43 yeast inh 14.1µM
CCN(CC)S(=O)(=O)c1ccc2c(c1)N(CC(=O)N1CCN(c3cccc(C(F)(F)F)c3)CC1)C(=O)CO2	FUS suppressor inconclusive (no result: aSyn rescue)
O=C(Nc1nnc(C2CC2)o1)c1ccc(S(=O)(=O)N2CCc3ccccc3C2)cc1	aSyn rescue 18µM, TDP-43 yeast inh 16µM
COc1cccc(/C=N/NC(=O)c2c(C)nc3ccc(Br)cn23)c1	none
Cn1c(N)c(C(=O)COC(=O)C2CCCC2)c(=O)n(C)c1=O	none
COC(=O)[C@]12C[C@H](CC(=O)N3CCN(C(=O)C4CC4)CC3)C(=O)N(Cc3ccco3)C1=C[C@H](C1CCCC1)O[C@@H]2C	none (no result: aSyn rescue, TDP-43 yeast inh, Abeta rescue)
O=C(Cn1nc(-c2ccco2)ccc1=O)Nc1cc(C(F)(F)F)ccc1Cl	none
CC(C)c1ccc(NC(=O)c2ccc(F)c(S(=O)(=O)N3CCCC3)c2)cc1	none (no result: aSyn rescue)
O=C(C[C@H]1C[C@@H]2c3cc(NC(=O)Nc4ccccc4)ccc3O[C@@H]2[C@@H](CO)O1)NCC1CC1	none
Cc1ccc2c(C(=O)CNc3nccs3)c(C)[nH]c2c1	none (no result: FUS suppressor, TDP-43 yeast inh, Abeta rescue)
CSCCC(NS(=O)(=O)c1ccc(Cl)cc1)C(=O)OCC(=O)N1CCCc2ccccc21 (stereo unspecified)	none
O=C(Oc1ccc(O)cc1)C12CC3CC(CC(C3)C1)C2	TDP-43 yeast inh 14.1µM
N#Cc1ccc(-c2ccc(OCC(=O)NCCCN3CCCC3=O)cc2)cc1	TDP-43 yeast inh 13µM
O=C(Nc1ccc2c(c1)OCCO2)C1CC1c1ccccc1 (stereo unspecified)	TDP-43 yeast inh 25µM, Abeta rescue inconclusive (no result: FUS suppressor)
CC1=CCC2C(=O)N(c3ccc4ccccc4n3)C(=O)C2C1 (stereo unspecified)	none
Cc1cc(Cl)c2oc(C(=O)N3CCN(C(=O)c4ccco4)CC3)c(C)c2c1	FUS suppressor inconclusive, TDP-43 yeast inh 22µM
COCCNc1nc(-c2ccc(Cl)cc2C)c2sccc2n1	TDP-43 yeast inh 22.4µM
Cc1ccc(NC(=O)COC(=O)c2nn(C)c(=O)c3ccccc23)cc1F	none
COc1ccc(NC(=O)Nc2nnc(C)s2)cc1	none (no result: aSyn rescue)
CO/N=C/c1ccc(Sc2ccccc2N)c([N+](=O)[O-])c1	TDP-43 yeast inh 20µM, Abeta rescue inconclusive
CC(C)Cn1c(=S)[nH]c2ccccc2c1=O	Abeta rescue inconclusive
Cc1ccc(-n2nc3c(=O)n(CC(=O)NCCc4ccc(Cl)cc4)nc(C)c3c2C)cc1	none (no result: Abeta rescue)
Cc1cc(C)c(C)c(S(=O)(=O)NCC(=O)NCc2ccco2)c1C	none (no result: FUS suppressor)
COc1cccc(CNC(=O)c2ccc(F)c(S(=O)(=O)N3CCCCC3)c2)c1	FUS suppressor 35µM, TDP-43 yeast inh inconclusive
O=C(Nc1ccncc1)C1CCN(S(=O)(=O)c2cccs2)CC1	none
COc1ccc(NC(=O)COC(=O)/C=C/c2cccs2)c(OC)c1	none
CCc1c(-c2ccccc2F)ncn1Cc1cccc(-c2ccccc2)c1	FUS suppressor inconclusive, TDP-43 yeast inh 20µM
CCOC(=O)c1ccc(NC(=S)NC(=O)C2CCCC2)cc1	Abeta rescue inconclusive
COc1ccc(-c2csc3ncnc(N4CCN(S(=O)(=O)c5ccc(Cl)s5)CC4)c23)cc1	none
CC(C)NC(=O)C1(N2C(=O)c3ccccc3C2=O)CCCC1	TDP-43 yeast inh 11.2µM
CCOC(=O)C1=CCN(S(=O)(=O)c2ccc(F)cc2)C1c1ccc(Br)cc1 (stereo unspecified)	TDP-43 yeast inh 35µM
COc1ccc(Cn2cc(CN3CCc4onc(-c5ccc(Br)cc5)c4C3=O)nn2)cc1	FUS suppressor inconclusive, TDP-43 yeast inh 17.8µM
Cc1cc(C)cc(Nc2c3c(nc4ncnn24)CCC3)c1	aSyn rescue inconclusive, TDP-43 yeast inh inconclusive

Compound activity as filed in PubChem BioAssay.
